Measured values: PubChem BioAssay

These compounds were tested against Alpha-bungarotoxin (Bungarus multicinctus) (UniProt P60615) (assay: alpha-bungarotoxin binders on microarray, profiling panel, artefact control for SMM control protein annotation, biochemical, small-molecule microarray, Alexa647 label, 635/667 nm fluorescence (AID 1117)). Conditions: alpha-BTX-A647 binding fluorescence, higher = more signal.
Alpha-bungarotoxin (Bungarus multicinctus), sequence (P60615 whole entry, looked up): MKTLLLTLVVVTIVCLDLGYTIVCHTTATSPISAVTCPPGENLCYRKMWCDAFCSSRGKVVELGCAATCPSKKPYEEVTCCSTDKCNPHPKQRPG

**Q.** How did the composite z-score turn out when `CCCCCCCCCCC(O)C1C=CC2C(=O)N(c3ccccc3)C(=O)C2N1Nc1ccc(C#N)cc1` (stereo not drawn) was run?
**A.** 1.19

**Q.** How did the composite z-score turn out when `O=C1C[C@]2(c3ccc([N+](=O)[O-])cc3)C(=O)N(C3CC3)c3cc(CO)ccc3[C@H]2N1CC12CC3CC(CC(C3)C1)C2` was run?
**A.** -0.444

**Q.** `C=C[C@H](C)[C@H](OC(=O)Nc1ccc(SC)cc1)c1ccc(OCCO)cc1` was tested. Which composite z-score did it give?
**A.** 1.58

**Q.** For `O=C1OCCC=C[C@H]2OC34C=CCN(c5ccc6ccccc6c5)C(=O)[C@H]3N(CCCO)C(=O)[C@@H]4C12` (stereo partly drawn), which composite z-score is on record?
**A.** -1.27

**Q.** How did the composite z-score turn out when `CCCCN1CC=CC23O[C@@H]4/C=C\CCCOC(=O)C4[C@H]2C(=O)N(CCO)[C@@H]3C1=O` (stereo partly drawn) was run?
**A.** -0.401

**Q.** Which composite z-score does the source give for `COc1cc2c(cc1O)C(c1cccs1)N(Cc1cc3c(cc1Br)OCO3)CC2` (stereo not drawn) here?
**A.** 2.08

**Q.** With `CCCC[C@@H](O)C1=C(COc2ccccc2)C[C@H]2C(=O)N(Cc3ccccc3)C(=O)[C@H]2[C@H]1CO` as the compound, how does the composite z-score read?
**A.** 1.29

**Q.** `COc1cc(C(O)C2C=CC3C(=O)N(C)C(=O)C3N2Nc2ccccc2)cc(OC)c1OC` (stereo not drawn) was tested. Which composite z-score did it give?
**A.** 0.469

**Q.** How did the composite z-score turn out when `COCCOC(=O)N1C(=O)[C@@]2(c3cc(C#CCCO)ccc31)[C@H](c1ccc(OCCO)cc1)N1[C@H](c3ccccc3)[C@H](c3ccccc3)OC(=O)[C@H]1[C@@H]2C(=O)Nc1nc2ccccc2s1` was run?
**A.** 1.96

**Q.** How did the composite z-score turn out when `C=CCNC(=O)[C@@H]1[C@H]2C(=O)O[C@H](c3ccccc3)[C@H](c3ccccc3)N2[C@H](c2ccc(OCCO)cc2)[C@@]12C(=O)N(C(=O)OCCOC)c1ccc(C#Cc3ccc(OC)cc3)cc12` was run?
**A.** 1.22

**Q.** For `N#Cc1ccc(NN2C(C(O)c3ccc(Br)cc3)C=CC3C(=O)N(c4ccccc4)C(=O)C32)cc1` (stereo not drawn), which composite z-score is on record?
**A.** 2.36

**Q.** Which composite z-score does the source give for `CCCC=C(CCC)[C@@H](NC(=O)C(C)(C)C)c1ccc(C(=O)OC)cc1` here?
**A.** 1.5

**Q.** For `CO[C@H]1O[C@H](CO)[C@@H](OC(=O)Nc2ccc(Br)cc2)[C@@H]2OC(=O)[C@@H](Cc3ccccc3)C/C=C/C[C@H](Cc3ccccc3)C(=O)O[C@@H]12`, which composite z-score is on record?
**A.** 0.804

**Q.** `C#CCN(Cc1ccccc1Br)[C@H](/C=C/c1ccccc1)[C@@H](O)Cc1ccccc1` was tested. Which composite z-score did it give?
**A.** 0.192

**Q.** With `CCCCCN1CC=CC23O[C@@H]4/C=C\CCCOC(=O)C4[C@H]2C(=O)N(C(C)CO)[C@@H]3C1=O` (stereo partly drawn) as the compound, how does the composite z-score read?
**A.** 2.97

**Q.** How did the composite z-score turn out when `CCCCCN1CC=CC23O[C@@H]4C=CCCOC(=O)C4[C@H]2C(=O)N(CCCCCCO)[C@@H]3C1=O` (stereo partly drawn) was run?
**A.** -0.675

**Q.** `NC(=O)[C@@]1(Cc2ccccc2)COC(c2ccc(OCCCO)cc2)=N1` was tested. Which composite z-score did it give?
**A.** -0.0002

**Q.** With `COC(=O)[C@@]1(Cc2ccc(OC)cc2)[C@H]2c3cc(C(=O)N4CCCC4)n(CCO)c3C[C@H]2CN1C(=O)c1ccccc1` as the compound, how does the composite z-score read?
**A.** 0.365
